Bioassay records (PubChem)
Many of the other results were omitted from the sample, so hits are more common in it than they were.
MITF inh – inhibitors of MITF, primary screen, MITF inhibitor project, cell-based, luminescence; AID 2240, 2010; 37,000 compounds, 0.28% hits; inhibition, % (concentration not given with the values); TRPM1 promoter luciferase, 24 h; in the data active = inhibition above about 85%;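 also: human melanocyte line stably carrying TRPM1 promoter luciferase reporter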
Shh pathway inh – Hedgehog pathway signaling inhibitors, primary screen, luminescence, Shh-LIGHT2 cells, Gli-luciferase; 22,000 compounds, 2.1% hits; AID 2313, 2010; Shh-LIGHT2 Gli-luciferase reporter, 30 h; inhibition, % (concentration not given with the values);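 active = mean inhibition across valid replicates above about 65%, limit read from the data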;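 also: pathway switched on by Shh-conditioned medium diluted 1 in 25 in low serum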
BJeLR viability – BJeLR cell viability loss, primary screen, luminescence, CellTiterGlo ATP. BJeLR fibroblasts viability, 48 h; HRASV12, hTERT and SV40 LT/ST transformed. viability loss activity score, % (test concentration not listed). 30,000 compounds, 0.64% hits. AID 2275, 2010; in the data active = viability loss activity score above about 50%;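 also: higher score means fewer live cells and less ATP luminescence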
Numbers without * were called inactive; . = no result shown.

SMILES	MITF inh	Shh pathway inh	BJeLR viability
CC1=NNC(=O)/C1=C\c1cn(-c2ccccc2)nc1-c1ccc(F)cc1	.	.	88*
C[C@@H]1CN([C@H](C)CO)C(=O)c2cccc(NC(=O)C3CC3)c2O[C@H]1CN(C)S(=O)(=O)c1ccc(Cl)cc1	-2	6	0
CC1(C)CC[C@]2(C(=O)OC3OC(CO)C(O)C(O)C3O)CC[C@]3(C)C(=CCC4[C@@]5(C)CC[C@H](OC6OC(C(=O)O)C(O)C(O)C6O)C(CO)(CO)C5CC[C@]43C)[C@@H]2C1 (some centres not stated)	40	27	133*
Cc1c(S(=O)(=O)c2ccc(Cl)cc2)csc1C(=O)N(c1ccccc1)S(C)=O (configuration not stated)	25	88*	8
CC1=CC(C)C2(COC(=O)Nc3ccccc3)COC(c3cccnc3)C1C2C (configuration not stated)	53	92*	-1
Cc1ccc(S(=O)(=O)N(C)C[C@H]2Oc3c(NC(=O)C4CC4)cccc3C(=O)N([C@@H](C)CO)C[C@H]2C)cc1	-9	-14	2
N#CC(C#N)=C(N)/C(C#N)=C/c1cc(O)c(O)c(O)c1	-9	76*	-8
CC(C)CN(CC(C)C)C(=O)C1c2ccccc2Oc2ccccc21	.	.	-1
COc1ccc2[nH]c3c(=O)n(CCCCC(=O)NCc4ccccc4)c(=S)[nH]c3c2c1	.	.	-1
Cn1nc(C(C)(C)C)cc1C(=O)NCc1ccc(-c2cccs2)cc1	.	.	11
C[C@H]1CN([C@@H](C)CO)C(=O)c2cccc(NC(=O)C3CCCCC3)c2O[C@H]1CN(C)S(=O)(=O)c1ccc(F)cc1	-12	82*	-6
CCC(C)NC(=O)Cc1ccc(OC)cc1 (configuration not stated)	.	.	0
Cc1ccc(S(=O)(=O)N(C)C[C@@H]2Oc3c(NC(=O)C4CCCCC4)cccc3C(=O)N([C@H](C)CO)C[C@@H]2C)cc1	6	70*	1
Cc1ccc(OC(=O)c2ccccc2)c(C(C)(C)C)c1	.	.	0
CSc1nc(C)nc(N/C=C(\C#N)S(=O)(=O)c2ccc(C)cc2)n1	-9	.	2
CC1=NN(c2ccccc2)C(=O)C1C=NC1CCS(=O)(=O)C1 (configuration not stated)	.	.	-3
Oc1oc(-c2ccc(Br)cc2)nc1C=Nc1ccccc1	.	.	-4
CC(=O)C1C(=O)[C@@H]2[C@H]3c4c[nH]c5cccc(c45)C[C@H]3C(C)(C)N2C1=O (some centres not stated)	9	77*	-9
CCOc1ccc(-c2nnc(Nc3ccc(OC)cc3)c3ccccc23)cc1	.	.	-3
C=C1C(=O)O[C@H]2C1C[C@@H](OC(C)=O)[C@@]1(C)[C@@H](OC(C)=O)C[C@@H](OC(C)=O)C(=C)[C@H]21 (some centres not stated)	11	51	28
CCC(=O)NC(c1ccco1)c1cc(Cl)c2cccnc2c1O (configuration not stated)	46	104*	15
CC(=O)C1C(=O)C2C3c4c[nH]c5cccc(c45)CC3C(C)(C)N2C1=O (configuration not stated)	-36	25	8
O=C1C(SCCO)=C(SCCO)C(=O)c2ccccc21	103*	104*	117*
CCOc1ccc2nc(NCCCO)[nH]c2c1	-2	.	.
NNC(=O)CCCSc1nc2ccccc2s1	52	-3	4
SMILES	MITF inh	Shh pathway inh	BJeLR viability
C=C1C(=O)O[C@H]2C3=C(C)CCC[C@]3(C)C(=O)C[C@@H]12	78	76*	53*
Cc1cc(C)c2c(c1C(=O)Nc1cccc(C(F)(F)F)c1)CC(C)(C)C2=O	60	86*	4
C[C@H]1CN([C@@H](C)CO)C(=O)c2cccc(NS(=O)(=O)c3ccc(Cl)cc3)c2O[C@H]1CN(C)C(=O)NC1CCCCC1	18	17	2
CC1(C)CC[C@@]2(C(=O)O[C@@H]3O[C@H](CO)[C@@H](O)[C@H](O)[C@H]3O)C(C1)C1=CCC3[C@@]4(C)CC[C@@H](O[C@@H]5O[C@H](C(=O)O)[C@@H](O[C@@H]6OC[C@@H](O)[C@H](O)[C@H]6O)[C@H](O)[C@H]5O)C(C)(C)C4CC[C@@]3(C)[C@]1(C)C[C@H]2O (some centres not stated)	-8	-10	0
O=C(Nc1ccc(S(=O)(=O)N2CCc3ccccc32)cc1)c1ccccc1	.	.	12
C=CCc1ccc(O[C@@H]2O[C@H](CO[C@@H]3O[C@@H](C)[C@H](O)[C@@H](O)[C@H]3O)[C@@H](O)[C@H](O)[C@H]2O)c(O)c1	-8	-5	1
CC(=O)OC[C@H]1O[C@@H](n2cc(C)c(=O)[nH]c2=O)C[C@@H]1OC(C)=O	.	.	4
Cc1oc2cc(OC(C)C)ccc2c(=O)c1-c1ccc2c(c1)OCCO2	-21	-14	2
COC(=O)c1cc2occc2n1Cc1ccccc1	.	.	0
C[C@@H]1CCCCO[C@@H](CN(C)S(=O)(=O)c2cccs2)[C@@H](C)CN([C@H](C)CO)C(=O)c2cc(NS(=O)(=O)c3cccs3)ccc2O1	-8	.	.
O=C(/C=C/c1ccc(O)c(O)c1)OCCc1ccccc1	-32	77*	5
Cn1nc(C(=O)N2CCOCC2)cc1C(=O)N1CCOCC1	.	.	-2
COC(=O)c1ccc(Nc2cc(C)nc3ccccc23)cc1	.	.	62*
Cn1c(N2C(=O)c3cccc4cccc(c34)C2=O)nc2ccccc21	-25	86*	0
C[C@@H]1O[C@@H](O[C@H]2[C@H](O)[C@@H](O)[C@H](OC[C@H]3O[C@@H](OC(=O)[C@]45CCC(C)(C)CC4C4=CCC6[C@@]7(C)CC[C@H](O)C(C)(C)C7CC[C@@]6(C)[C@]4(C)CC5)[C@H](O)[C@@H](O)[C@@H]3O)O[C@@H]2CO)[C@H](O)[C@H](O)[C@H]1O (some centres not stated)	45	76*	125*
